This is an account of results in PubChem BioAssay (NCI).

Molecules are shown by their SMILES. This is part of a sample that, as a whole, favours compounds with a hit. Of some 83,000 tested, about 20% had one in any assay.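 The test compound was applied at a single concentration to cells in 96-well plates for 48 hours, and percent growth was recorded.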 Unmarked numbers belong to inactive results. Active and inactive are the calls of the source.

The assay concerns SK-MEL-5 melanoma. In words: NCI-60 one-dose screen, 48 h (100 = growth as untreated, 0 = no growth, -100 = all killed). To be noted: 10 µM unless noted. As for the experimental part: Growth inhibition of the SK-MEL-5 human tumor cell line is measured as a screen for anti-cancer activity. Cells are grown in 96 well plates and exposed to the test compound for 48 hours. Compounds are tested at a single concentration, which is 10^-5 M for most compounds. The reported endpoint is percent growth (GI% or GIPRCNT), where numbers from 0 - 100% represent growth inhibition, and numbers from -100% - 0 represent cell death. For example, a value of 40 represents 60% growth inhibition. A value of 0 means no net growth occurred over the course of the experiment. A value of -40 indicates 40% of cells at the beginning of the experiment died by the end of the experiment. A value of -100 means all cells are dead at the end of the experiment.
NCI-60 Human Tumor Cell Lines Screen was performed using the standard one-dose NCI protocol, which is described in more detail at https://dtp.cancer.gov/discovery_development/nci-60/default.htm.
Compounds with GIPRCNT values below 10 were considered active. Activity score was based on GIPRCNT using the following formula: […]
Score is 0 for GIPRCNT values of 100 or above, 50 for GIPRCNT values of 0, and 100 for GIPRCNT values of -100.
For the molecule `C=CCn1c(SCC(=O)Nc2ccc(C(=O)/C=C/c3ccc(Br)cc3)cc2)nnc1-c1c[nH]c2ccccc12`, the growth is 72.3%.
`O=S(=O)(Oc1ccc(-c2nnc(Nc3ccccc3)s2)cc1)C(F)(F)C(F)(F)C(F)(F)C(F)(F)C(F)(F)C(F)(F)F`: the growth is 108%.
In the case of `CNC(=O)c1c(NC(=O)c2cccc(C(F)(F)F)c2F)sc2c1CCC(=O)C2` it was -83.7% (active); in that of `Cc1ccc(-c2nnc(SCc3ccc(O)c4ncccc34)o2)cc1`, 2.42% (active); in that of `CNC(=O)c1c(NC(=O)c2ccccc2C(F)(F)F)sc2c1CCC(=O)C2`, -17.1% (active).
Under `COc1cc2oc(-c3cccc(N)c3)cc(=O)c2c(OC)c1OC` stands 98.8%; under `COc1ccc(C(=O)c2c(N)c(C#N)cn2-c2ccccc2OC)cc1`, 6.34% (active); under `C#Cc1ccc(C(=O)NCc2ccc(/C=C/C(=O)c3nccn3C)cc2)cc1`, 38.8%.
In the case of `C=C1CC[C@@H]2[C@]3(C)COC(c4ccccc4)O[C@@H]3CC[C@@]2(C)[C@@H]1C/C=C1/C(=O)OC[C@H]1O` (stereo not given in full) it was 94.7%; in that of `COc1cc(OC)c(/C=C/S(=O)(=O)Cc2ccc(OC)c(NCC(=O)NO)c2)c(OC)c1`, -30.6% (active).
In the case of `O=C(NCCN1CCCC1)c1ccc(-c2nc3ccc4[nH]ncc4c3c3c2CCCC3)cc1`, the growth is 5.04% (active).
In the case of `N#Cc1cccc(/C(N)=N/C(N)=N/c2nc3ccccc3s2)c1` it was 41.5%; in that of `Cc1ccc(-n2c(/C=C3\C(=O)Nc4ccccc43)ccc2CO)cc1`, 73.7%.
Take `CCOP(=O)(OCC)OC[C@]12CCC(C)(C)C=C1[C@H]1CC[C@@H]3[C@@]4(C)CC[C@H](OP(=O)(OCC)OCC)C(C)(C)[C@@H]4CC[C@@]3(C)[C@]1(C)CC2`: the growth is -93.4% (active).
Under `COC(=O)c1ccc(NC2=C/C(=N/S(=O)(=O)c3ccc(C(=O)O)cc3)c3ccccc3C2=O)cc1` stands -35.6% (active).
Under `CCNC(=O)N1CCc2cc(OC)c(OCCc3ccc(OC)nc3)cc2C1c1ccc(C)cc1C` (stereo not given) stands -31.6% (active).
As for `CCOC(=O)C(=O)/C(=C\c1ccc(Cl)cc1)C(=O)N1C(=S)NC(=O)C1CC(C)C` (stereo not given), the growth is 92.8%.
Under `COc1ccc([C@@H]2[C@@H](O)C(=O)N2c2cc(OC)c(OC)c(OC)c2)cc1F` stands -34% (active); under `COc1ccc(-n2c(/C=C3\C(=O)Nc4ccccc43)ccc2CO)cc1`, 94.5%; under `COc1ccc(Cn2cc3c(c2-c2cc(OC)c(OC)c(OC)c2)CCc2c(CN4CCCC4)noc2-3)cc1`, 20.7%.
In the case of `CC1=NC2=NC(=O)/C(=C3/N=C(C)C=C(c4ccccc4)N3N)NN2C(c2ccccc2)=C1`, the growth is 99.1%.
`NS(=O)(=O)c1ccc(Nc2nc(N/N=C/c3ccc(Cl)cc3)nc(Nc3ccccc3)n2)cc1`: the growth was 69.1%.
Consider `COc1c(N2CC3CCCNC3C2)c(F)cc2c(=O)c(C(=O)N/N=C/c3ccc(N(C)C)cc3)cn(C3CC3)c12` (stereo not given), for which the growth was 83.9%.
In the case of `COC(=O)/C=C/c1c(C2(C)NC(=O)c3ccccc3N2)c(=O)oc2ccc(Cl)cc12` (stereo not given) it was 91.4%; in that of `NC(N)=Nc1ccc(Oc2ccc(Nc3ccc(Cl)c(C(F)(F)F)c3)cc2)cc1`, 8.32% (active); in that of `CCN1CCN(Cc2cn(-c3ccc(S(N)(=O)=O)cc3)nn2)CC1`, 103%.
Under `NC(N)=Nc1ccc(Oc2cccc(Nc3cccc(C(F)(F)F)c3)c2)cn1` stands 31.4%; under `Fc1ccc(-c2cc3nc(C(Cl)Cl)nc(-c4ccc(F)cc4)n3n2)cc1`, 76.5%.
Under `CCOc1ccc(C(=O)Nc2ncc(Cc3ccc(F)cc3)s2)cc1` stands 33.4%; under `N#Cc1c(-c2cccs2)cc(-c2cnccn2)nc1SCC(=O)Nc1ccc(Br)cc1`, 91.1%; under `Nc1nc(N)c2c(n1)NC(c1ccc(C(F)(F)F)cc1)CC(c1ccc(Nc3nc(NCCO)nc(N4CCOCC4)n3)cc1)=N2` (stereo not given), 64.6%.
Regarding `C#CCC#CCN1CCC[C@H]1C(=O)NCC(=O)OC`, the growth is 100%.
In the case of `O=C(CSc1nnc(-c2ccc(Cl)cc2)n1-c1ccccc1)Nc1cccc(Cl)c1` it was 96.4%.
As for `CC(=O)c1cc(C(=O)N2c3ccccc3Sc3ccccc32)n2ccc3ccccc3c12`, the growth was 37.3%.
`Nc1ccccc1NC(=O)c1ccc(NC(=O)C/C=C/c2cccnc2)cc1`: the growth is 12.3%.
In the case of `O=C(Nc1cccc(Cl)c1)Nc1nc2ccc([N+](=O)[O-])cc2o1` it was -13% (active).
In the case of `Cc1nc2ncc(-c3ccc4ncnc(NCc5ccccc5)c4c3)cc2[nH]1` it was 82.8%; in that of `Cc1ccc(-n2cc(/C=N/NC(=O)c3ccncc3)c(-c3ccc(S(C)(=O)=O)cc3)n2)cc1`, 94.5%.
In the case of `O=C(Nc1ccc2c(ccn2Cc2ccccn2)c1)c1ccnnc1` it was 98.9%; in that of `NS(=O)(=O)c1ccc(-n2cc(CN3CCCCC3)nn2)cc1`, 99.6%.
